Screening data (PubChem BioAssay)
HNF4A DNA FP = change in binding of human HNF4 alpha to DNA; P41235; HNF4a-FITC DNA binding, fluorescence polarization, 1 h; activity change, % at 10 µM; hit rate 0.3% among 360,000; AID 1224865; in the data active = activity change above about 30%, passing the limit was not always enough
Target sequence (P41235 whole entry, looked up): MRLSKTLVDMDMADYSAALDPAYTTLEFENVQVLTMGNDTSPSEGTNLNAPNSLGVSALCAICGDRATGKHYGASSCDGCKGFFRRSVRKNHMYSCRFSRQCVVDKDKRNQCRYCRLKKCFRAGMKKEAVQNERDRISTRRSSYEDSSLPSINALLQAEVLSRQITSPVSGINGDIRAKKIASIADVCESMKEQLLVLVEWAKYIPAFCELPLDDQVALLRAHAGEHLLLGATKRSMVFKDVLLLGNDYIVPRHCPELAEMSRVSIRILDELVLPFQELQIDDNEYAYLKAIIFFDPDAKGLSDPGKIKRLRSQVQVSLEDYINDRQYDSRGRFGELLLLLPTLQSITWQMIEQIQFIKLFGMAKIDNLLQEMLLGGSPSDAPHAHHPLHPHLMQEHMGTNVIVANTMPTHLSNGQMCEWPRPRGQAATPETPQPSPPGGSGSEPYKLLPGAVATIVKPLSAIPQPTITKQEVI
TPT1 inhibitor = blocks Candida albicans tRNA 2'-phosphotransferase; recombinant caTPT1, FP RNA substrate dephosphorylation; inhibition, % at 5 µM; hit rate 0.81% among 300,000; AID 1962;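 active = inhibition above the mean of all tested compounds plus 3 SD, set per screening campaign, cut at about 24% in these data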
PHOSPHO1 block = inhibitors of human PHOSPHO1 phosphatase; Q8TCT1; recombinant PHOSPHO1, absorbance phosphatase assay; inhibition, % at 13.3 µM; hit rate 1.1% among 290,000; AID 1565; in the data active = inhibition above about 60%
CTSL1 counter = cathepsin L1 inhibition, PFM18AAP counter-screen | recombinant F. hepatica cathepsin L1, Z-Leu-Arg-MCA fluorescence | hit rate 0.49% among 300,000 | inhibition, % at 5.96 µM | AID 1906;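 active = inhibition above the mean of all tested compounds plus 3 SD, set per screening campaign, cut at about 17% in these data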
CendR NRP1 mod = alters CendR peptide binding to human NRP-1. FAM-RPARPAR peptide binding to NRP-1, fluorescence polarization. inhibition, % at 25 µM. AID 602438. hit rate 0.85% among 360,000. O14786;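 active = inhibition or corrected inhibition above about 18%, plus a signal ratio from 0.5 to 1.5, limit read from the data, passing the limit was not always enough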
Rpn11 block = blocks the human proteasome subunit Rpn11. O00487. human 26S proteasome, Ub4-pepOG fluorescence polarization; 20S core pre-blocked with epoxomicin. inhibition, % at 20 µM. hit rate 0.59% among 360,000. AID 588493;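 active = inhibition at 20 µM, scaled to each plate's controls, above about 33%, limit read from the data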
TPT1 inh confirm = TPT1 (C. albicans) inhibition, confirmation; shares compounds with TPT1 inhibitor; recombinant caTPT1, fluorescence polarization, RNase T1 coupled; inhibition, % at 5 µM; hit rate 74% among 2,400;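 active = inhibition above the primary screen limit, the mean inhibition of all tested compounds plus 3 SD, cut at about 25% in these data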
RNase T1 inh = counter-screen for TPT1 inhibitors: inhibitors of Aspergillus oryzae RNase T1; shares compounds with TPT1 inhibitor; RNase T1 cleavage, fluorescence polarization, 1536-well; inhibition, % at 5 µM; hit rate 83% among 2,400;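 active = inhibition above the solvent-only control well mean plus 3 SD, limit set per screening run, cut at about 23% in these data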;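 also: inhibitors block cleavage so intact labeled substrate keeps polarization high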
Target sequence (P00651 whole entry, looked up): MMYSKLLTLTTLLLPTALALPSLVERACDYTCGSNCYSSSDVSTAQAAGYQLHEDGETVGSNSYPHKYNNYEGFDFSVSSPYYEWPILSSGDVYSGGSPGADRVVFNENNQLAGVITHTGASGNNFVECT
Numbers stand for hits; i = inactive; nt = no result shown. Rows were chosen to be rich in hits. Some 3.3% of all compounds tested hit in one or more screens of this group.

SMILES	HNF4A DNA FP	TPT1 inhibitor	PHOSPHO1 block	CTSL1 counter	CendR NRP1 mod	Rpn11 block	TPT1 inh confirm	RNase T1 inh
Cc1ccc(-c2cn3nc(-c4ccccc4)c(-c4ccccc4)nc3n2)cc1	i	68	i	i	i	i	71	75
COc1ccccc1Nc1nc(N)nc(CSc2nc(C)cc(C)n2)n1	i	i	i	i	i	i	nt	nt
Cc1ccc(C(=O)COC(=O)CNS(=O)(=O)c2ccccc2)cc1[N+](=O)[O-]	i	i	i	i	i	i	nt	nt
Cn1c(/C(C#N)=C/c2ccc(O)cc2)nc2ccccc21	i	i	i	i	i	i	nt	nt
CCOc1cccc(CN2CCC(n3nccc3NC(=O)C3CC3)CC2)c1O	i	i	i	i	i	i	nt	nt
C=CCn1c(/N=C/c2ccc(N(C)C)cc2)nc2ccccc21	59.0	26.6	i	i	i	nt	110.3	117.2
COc1cc([C@@H]2C[C@H]3CN(c4ccccc4)C(=O)[C@]34CCCN24)cc(OC)c1OC	i	i	i	i	i	i	nt	nt
CC(C)Nc1ccc(C(CC(N)=O)NC(=O)Cc2cccc3ccccc23)cc1[N+](=O)[O-] (centres undefined)	i	74.5	i	i	i	nt	85.0	94.7
CC1=Nc2ccccc2/C1=C\c1nc(-c2ccc(F)cc2)oc1O	i	92.9	i	i	i	i	95.6	101.7
CCN(C(=O)CSc1nncn1-c1ccccc1)C1CCS(=O)(=O)C1 (centres undefined)	i	i	nt	i	i	i	nt	nt
COc1ccc2nc(C)cc(Nc3ccc(C)cc3)c2c1	i	nt	i	nt	i	i	nt	nt
CCOC(=O)c1ccc(NCn2c(=O)oc3ccccc32)cc1	i	31	i	i	i	nt	44	57
Cc1oc(C)c2c(=O)ccc3c(c12)OC(N)=C(C#N)C3c1ccccc1Cl (centres undefined)	i	28.9	i	i	i	nt	47.8	56.0
COc1cccc(C2=CC(c3ccc(N(C)C)cc3)n3nnnc3N2)c1 (centres undefined)	i	28.5	63.2	i	i	i	i	i
COc1ccc(OCc2cc(C(=O)N3C[C@@H](C)O[C@@H](C)C3)no2)c(Cl)c1	i	i	i	i	i	i	nt	nt
CCOc1ccc(N=C(NC#N)SCC)cc1	i	i	i	i	i	i	nt	nt
C=CCn1c(C)c(/C=C/c2cc[n+](C)cc2)c2ccccc21	i	118.8	i	i	i	nt	127.2	122.0
C/C(=N/Nc1nc(C)c(C)s1)c1cccc([N+](=O)[O-])c1	i	i	nt	90	i	i	nt	nt
COC(=O)C1C2CC3c4[nH]c5cc(OC)ccc5c4CCN3CC2CC(OC2CCCCO2)C1OC (centres undefined)	i	nt	nt	nt	i	i	nt	nt
CCN(CC)c1ccc(C=C2C(=O)OC(C)(C(C)(C)C)OC2=O)cc1 (centres undefined)	i	77.9	nt	i	i	nt	162.4	152.4
C=CCN1C(=O)/C(=C/c2ccc(OCC(=O)O)cc2)S/C1=N/c1nccs1	i	i	i	i	i	i	nt	nt
COCCNC(=S)Nc1ccccc1[N+](=O)[O-]	i	i	i	i	i	i	nt	nt
CN(C)c1ccc2c(c1)OC(N)=C(C#N)C2c1cccc(F)c1 (centres undefined)	i	78	i	i	i	nt	62	70
CC(=Nc1ccc(C)cc1)c1sc2ccccc2c1O	i	74	i	i	i	i	75	87
CC1CCc2cccc3c2N1c1cc(C#N)c(C#N)cc1O3 (centres undefined)	i	26	i	i	i	i	i	31
SMILES	HNF4A DNA FP	TPT1 inhibitor	PHOSPHO1 block	CTSL1 counter	CendR NRP1 mod	Rpn11 block	TPT1 inh confirm	RNase T1 inh
CCCOc1cc(N(CC)CC)ccc1/C=C(/C#N)c1nc2ccc(C)cc2[nH]1	i	184	i	i	i	nt	193	171
Cc1cc(NC(=O)CSc2nnc(-c3ccoc3C)n2N)no1	i	i	i	i	i	i	nt	nt
CCOC(=O)C1=C(O)CSC1=Nc1ccccc1	i	27	i	i	i	i	i	27
Cn1c(=O)c2nc3ccccc3nc2n(C)c1=O	i	i	i	i	i	i	nt	nt
Cc1cc(/C=C2\SC(=S)NC2=O)c(C)n1-c1ccc(O)cc1	99	95	i	i	i	nt	108	119
CCN(CC)c1ccc(/C=C/c2cc(-c3ccccc3)c3ccccc3n2)cc1	i	94.4	i	i	i	nt	86.5	89.5
O=C(CSc1nnc(NC(=O)C2CC(=O)N(c3ccc(F)cc3)C2)s1)NCC1CCCO1 (centres undefined)	i	i	i	i	i	i	nt	nt
CN(CCOc1ccc(Cl)cc1)C(=O)c1cc([N+](=O)[O-])ccc1N1CCOCC1	i	i	nt	i	i	i	nt	nt
CNc1ncc(C(=O)c2ccc(Br)cc2)s1	i	nt	i	nt	i	i	nt	nt
O=S(=O)(c1ccccc1)N1CCN(CCO)CC1	i	i	i	i	i	i	nt	nt
CC(C)NC(=O)/C(C#N)=C\c1ccc(N(C)C)o1	i	153.3	i	i	i	nt	177.4	169.6
O=C1/C(=C\c2cccs2)Sc2ccc3ccccc3c21	i	80	i	i	i	i	84	96
CC(=O)Nc1ccc(C2=CC(=O)C[C@H](c3ccc(Cl)cc3)C2)cc1	i	nt	nt	nt	i	i	nt	nt
COc1ccc(C(CCN(Cc2ccc(OC)c(OC)c2)C(C)=O)c2ccccc2)cc1 (centres undefined)	i	i	i	i	i	i	nt	nt
O=C1NC(=S)N/C1=C/C=C/c1ccccc1	i	i	i	i	i	i	nt	nt
Cc1ccc(-n2ncc3c2CCCC3NC(=O)CCc2c(C)noc2C)cc1C (centres undefined)	i	i	i	i	i	i	nt	nt
N#Cc1cccnc1N1CCN(C(=O)c2ccc3c(c2)S(=O)(=O)c2ccccc2C3=O)CC1	i	i	nt	i	i	i	nt	nt
CCN(CC)c1ccc(C=C2C(=O)OC3(CCCC3)OC2=O)cc1	i	29.2	i	i	i	i	139.9	142.1
COCCNC(=O)C1(C)Cc2c(-c3ccc(N(C)C)cc3)ccnc2O1 (centres undefined)	i	nt	nt	nt	i	i	nt	nt
O=C(C[n+]1cccc2ccccc21)c1ccc(NC(=O)c2ccccc2)cc1	i	39.5	i	i	i	nt	28.0	41.1
O/C(=C\c1ccc2ccccc2n1)c1ccc(O)cc1O	65	98	i	i	i	nt	110	108
Cc1[nH]c2ccccc2c1/C=C/c1cc[n+](C)cc1	i	nt	i	nt	i	nt	nt	nt
Cc1ccc(C(=O)N/C(=C/c2ccc(-c3ccc([N+](=O)[O-])cc3)o2)C(=O)NCCCN(C)C)cc1	i	26	nt	i	i	i	24	33
O=C(CCC1COc2ccccc2O1)NCc1ccco1 (centres undefined)	i	i	i	i	i	i	nt	nt
COc1ccccc1CNS(=O)(=O)c1c(C(=O)N2CCCCC2)c(C)n(C)c1C	i	i	i	i	i	i	nt	nt
